Source: PubChem (National Center for Advancing Translational Sciences (NCATS))
KB-3-1 tox: kills parental KB-3-1 adenocarcinoma cells. Potency, µM (top dose mostly 46.1 µM), usual class: cytotoxic. 400,000 compounds, 1.4% hits. KB-3-1 viability, CellTiter-Glo ATP luminescence, 72 h; note: nearly all actives have a fitted effect of over 60% in size
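Parental KB-3-1 adenocarcinoma cells in phenol-red-free DMEM with 10% FBS were pin-treated with compounds at several concentrations, incubated 72 h at 37 °C, and viability read by CellTiter-Glo luminescence; concentration-effect curves were fitted after normalization.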
MCF10A rereplic: inducers of DNA re-replication in MCF 10A breast cells. MCF 10A DNA re-replication, Hoechst nuclear intensity, 48 h. Potency, µM (titrated, usually from 46.1 µM), actives largely listed as activators. 350,000 compounds, 2.9% hits. AID 624296; note: nearly all actives have a fitted effect of over 50% in size
KB-V1 cytotox: KB-V1 MDR subline cytotoxicity; AID 1347076; 400,000 compounds, 3.4% hits; KB-V1 MDR cells viability, CellTiter-Glo, 72 h; Potency, µM (titrated, usually from 46.1 µM), usual class: cytotoxic; note: nearly all actives have a fitted effect of over 60% in size
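Compound-treated KB-V1 multidrug-resistant cells, 72 h, 37 degrees C; viability by CellTiter-Glo. Fitted qHTS curves give the values.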
SW480 rereplic: DNA re-replication induction in SW480 cells; Potency, µM (titrated, usually from 46.1 µM), hits mostly activators; SW480 DNA re-replication, Hoechst DNA content imaging, 48 h; 340,000 compounds, 1.8% hits; note: nearly all actives have a fitted effect of over 55% in size
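Per well, 250 cells were exposed to pinned compound for 48 hr. Nuclear DNA was visualised with Hoechst (40 min, 37 C) and total object intensity recorded by fluorescence scanning.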
PINK1 expr mod: changes PINK1 expression | Potency, µM (highest dose often 76.6 µM), hits mostly activators | 410,000 compounds, 0.2% hits | PINK1 immunofluorescence, high-content cytometry, 24 h; active = well fitted activation curve with a large enough effect; inconclusive = small, poorly fitted or top-dose-only effect; cell line not stated here; note: nearly all actives have a fitted effect of over 65% in size
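PINK1 protein, normally rapidly degraded, was detected by immunofluorescence after 24 hour compound treatment of a stable cell line. Titration data (5 concentrations) came from laser-scanning cytometry, with CCCP-treated wells as controls.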
Of the large screens only hits and unclear results are named; the others gave an inactive call. Rows were chosen to be rich in hits. Some 6.7% of all compounds tested hit in one or more screens of this group. Unless noted, calls come from the whole dose curve; as a rule, active = well fitted curve in the direction sought with a large enough effect; inconclusive = small, poorly fitted or top-dose-only effect, or another doubt; inactive = no such curve, though single readings can be large; an effect the other way counts as inactive or inconclusive.

COc1ccc(N(C)C(=S)Nc2ccc3nc(C)c(C)nc3c2)cc1	KB-V1 cytotox 13µM
CCOC(=O)C1NN=C(C(=O)c2ccccc2)C1c1ccccc1 (configuration not stated)	KB-V1 cytotox 20.6µM
COc1ccc(CNS(=O)(=O)c2cc(C(=O)Nc3cc(Cl)cc(Cl)c3)ccc2F)cc1	none (no result: KB-3-1 tox, MCF10A rereplic, KB-V1 cytotox, SW480 rereplic)
N#CCN(C(=O)COC(=O)CCCNC(=O)c1ccc(Cl)cc1)c1ccccc1	KB-V1 cytotox 20.6µM
COc1cc(N=Nc2ccccc2C(=O)O)ccc1O	MCF10A rereplic 18µM
C/C(=N\N=C(c1ccccc1)c1ccccc1)c1cccs1	none
CCOCCCN1C(=O)C(=O)N(CC(=O)N2c3ccccc3NC(=O)CC2C)C1=O (configuration not stated)	none
COc1ccccc1/C=C/C=N/NC(=O)c1cccs1	none
COC(=O)c1c(N)n(-c2cc(Cl)cc(Cl)c2)c2nc3ccccc3nc12	none (no result: MCF10A rereplic, SW480 rereplic)
CC1CCN(S(=O)(=O)c2cn(CC(=O)Nc3ccc(F)cc3)c(=O)c3ccccc23)CC1	none (no result: MCF10A rereplic, SW480 rereplic)
COc1cccc(-c2noc(CCC(=O)NC3CCCC3)n2)c1	none
CN(CC(=O)Nc1ccc(Br)cc1)S(=O)(=O)c1cccc2nsnc12	none (no result: MCF10A rereplic, SW480 rereplic)
COc1cc(OC)c(NS(=O)(=O)c2ccc3c(c2)NC(=O)CCS3)cc1Cl	KB-3-1 tox 18µM, KB-V1 cytotox inconclusive (no result: MCF10A rereplic, SW480 rereplic)
CCc1nc2ccccc2c(=O)n1NC(=O)c1c(O)c2ccccc2[nH]c1=O	KB-3-1 tox inconclusive, MCF10A rereplic inconclusive, KB-V1 cytotox 2.9µM
COc1c(/C=N/NC(N)=S)c(C)nn1-c1ccccc1	KB-3-1 tox inconclusive, KB-V1 cytotox 9.2µM
C/C(=N\NC(=O)CN1CCOCC1)C(C)(C)C	MCF10A rereplic inconclusive, PINK1 expr mod 10µM
N#Cc1c(-c2ccc(Cl)cc2)cc(-c2cccs2)nc1SCC(=O)O	MCF10A rereplic 23µM
CCOC(=O)C1=CC[C@@H](c2ccccc2Cl)N(S(=O)(=O)c2ccc(C)cc2)[C@H]1C(=O)OCC	KB-3-1 tox inconclusive, KB-V1 cytotox 16µM
O=C(N/N=C/c1sc(=O)[nH]c1-[n+]1ccccc1)c1ccccc1[O-]	none
CCOC(=O)C1=C(C)Nc2sc(C(=O)c3ccc(F)cc3)c(N)c2C1c1ccc(C(=O)OC)cc1 (configuration not stated)	MCF10A rereplic 2.59µM, SW480 rereplic 16.4µM
Cc1cc(/C=C2\Sc3ccccc3N2C)cc(C)[n+]1CC1CCCO1 (configuration not stated)	KB-3-1 tox 0.65µM, MCF10A rereplic inconclusive, SW480 rereplic 9.2µM, PINK1 expr mod inconclusive
O=c1cc(N2CCCCC2)c(-c2ccccc2)nn1Cc1cccc(Cl)c1	MCF10A rereplic 20.6µM
CCCCC(=O)N/N=C/c1ccc(-c2ccc([N+](=O)[O-])cc2)o1	none
CCC(C)Nc1c2c(nc3c(-c4ccccc4)c(C)nn13)CCC2 (configuration not stated)	MCF10A rereplic inconclusive, KB-V1 cytotox 9.2µM
CNC(=S)N(CCc1c(C)[nH]c2ccc(C)cc12)Cc1cccs1	MCF10A rereplic 3.66µM, KB-V1 cytotox inconclusive
COc1ccc(CC(=O)NCc2ccccc2)cc1	KB-3-1 tox inconclusive, MCF10A rereplic 7.3µM, SW480 rereplic inconclusive
Cc1cccc(NC(=O)CN2CCC(C(=O)c3ccc4c(c3)OCCO4)CC2)c1	KB-3-1 tox inconclusive, KB-V1 cytotox 11.6µM
COc1cc(OC)c(OC)cc1CN1CCOc2ccc(CN3CCN(C(C)=O)CC3)cc2C1	none (no result: KB-3-1 tox, MCF10A rereplic, KB-V1 cytotox, SW480 rereplic)
CC1(C(=O)NC2CCCCCC2)CCN1C(=O)Cc1ccc(-c2ccccc2)cc1 (configuration not stated)	none (no result: MCF10A rereplic, SW480 rereplic)
CCc1nc2ccccc2c(C(=O)OCC(=O)NCc2ccco2)c1C	none
CN(C)S(=O)(=O)c1cccc(NC(=O)NCCCl)c1	none
Cc1cc(C(=O)COC(=O)C2=NNC(=O)CC2)c(C)n1-c1ccccc1	none
CCOc1cccc(C2C(C(=O)c3ccc(C)o3)=C(O)C(=O)N2c2nnc(C)s2)c1 (configuration not stated)	none
CCC(=O)N1CCC1(C)C(=O)Nc1ccc2c(c1)CCN2C(C)=O (configuration not stated)	none (no result: MCF10A rereplic, SW480 rereplic)
Clc1ccc(-n2ncc3c(NCC4CCCO4)ncnc32)cc1 (configuration not stated)	KB-3-1 tox 23.1µM, MCF10A rereplic inconclusive, KB-V1 cytotox 11.6µM, SW480 rereplic 18.4µM
O=S(NCc1ccccc1)C12CC3CC(CC(C3)C1)C2 (configuration not stated)	none
